# Screening data: PubChem, several laboratories
# CYP2C19 act: activators of human cytochrome P450 2C19. P33261. recombinant CYP2C19, luciferin-H EGE luminescence; active compounds read high; 0 = fully inhibited enzyme, 1 = untreated enzyme. activation factor at 5 µM. 96,000 tested, under 10 active. AID 1025;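 active = activation factor of at least 2 at 5 µM in the primary screen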;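 note: 0 = wells with 2.5 mM tranylcypromine and 1 = vehicle-only wells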
# PostGolgi ctrl: yeast control strain growth, post-Golgi counter-screen; efflux-deficient yeast background strain, growth absorbance A615, 16 h; inhibition, % at 10 µM; hit rate 5% among 98,000; AID 738
# PostGolgi yeast: growth inhibition of a yeast mutant, post-Golgi transport screen; post-Golgi transport phenotypic cell assay; inhibition, % at 10 µM; hit rate 0.9% among 98,000;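 note: yeast cells grown in 1536-well plates; yeast grown about 18 h at 30C before absorbance read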
# CYP2C9 inhib: human CYP2C9 inhibition | CYP2C9 Supersomes, luciferin-H conversion, luminescence | inhibition, % at 5 µM | hit rate 20% among 96,000 | AID 777;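 active = blocking of liver enzyme CYP2C9 beyond about 50% at 5 µM, limit read from the data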
# Target sequence (P11712 whole entry, looked up): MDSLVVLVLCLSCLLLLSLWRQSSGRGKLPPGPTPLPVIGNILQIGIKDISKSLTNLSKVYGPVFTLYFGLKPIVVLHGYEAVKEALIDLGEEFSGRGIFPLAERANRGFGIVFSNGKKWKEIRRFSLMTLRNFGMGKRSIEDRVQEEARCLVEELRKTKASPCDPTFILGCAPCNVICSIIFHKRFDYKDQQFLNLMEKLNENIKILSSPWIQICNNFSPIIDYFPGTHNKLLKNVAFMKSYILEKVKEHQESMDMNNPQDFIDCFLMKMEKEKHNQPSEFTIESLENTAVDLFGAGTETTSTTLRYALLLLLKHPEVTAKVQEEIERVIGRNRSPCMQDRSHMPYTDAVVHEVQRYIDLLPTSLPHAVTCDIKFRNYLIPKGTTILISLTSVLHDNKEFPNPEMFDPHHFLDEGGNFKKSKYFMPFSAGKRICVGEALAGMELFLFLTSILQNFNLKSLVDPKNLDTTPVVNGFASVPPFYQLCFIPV
# CYP2C9 activ: activators of human CYP2C9; recombinant CYP2C9, luciferin-H conversion, luminescence; active compounds read high; factor 1 = untreated enzyme, 0 = blocked; activation factor at 5 µM; hit rate 1.4% among 96,000;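 active = activation factor of 2 or more for CYP2C9 at a 5 µM dose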;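 note: 0 = sulfaphenazole-blocked wells and 1 = vehicle-only wells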
# CYP2C19 inhib: inhibitors of human CYP2C19 | P33261 | inhibition, % at 5 µM | hit rate 21% among 96,000 | CYP2C19 Supersomes, luciferin-H EGE luminescence, 30 min;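 active = CYP2C19 inhibition above a set limit at 5 µM in the primary screen, cut at about 50% in these data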;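 note: plate controls were negative control wells for no effect and 2.5 mM tranylcypromine positive control for full effect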
# * marks the source's active call; other numbers are inactive results; . = no result shown. Only a sample is shown. Cut-off read from the data, not from the text of the source, unless noted: active = inhibition above about 30%; inactive = the rest.
SMILES,CYP2C19 act,PostGolgi ctrl,PostGolgi yeast,CYP2C9 inhib,CYP2C9 activ,CYP2C19 inhib
Cc1ccc(N/C(SCc2ccccc2C)=C(/C#N)C(=O)NCc2ccco2)cc1C,0.7,0,-6,80*,0.2,29
Cc1ccc(N2C(=O)CC(c3ccsc3)C3=C2CC(C)(C)CC3=O)cc1 (centres undefined),0.6,7,5,33,0.7,40
CC(CCc1ccccc1)NC(=O)C1CCCN(C(=O)c2cc3sccc3n2C)C1 (centres undefined),0.7,15,17,49,0.5,33
Cn1nc(-c2ccc(N3CCCCC3)c(NC(=O)c3ccco3)c2)c2ccccc2c1=O,0.4,13,11,96*,0,59*
COc1cccc(Nc2nc(=O)[nH]nc2C)c1,1.1,-5,-2,-12,1.1,-12
Cc1cccc(OCc2nc(C#N)c(NCc3ccc4c(c3)OCO4)o2)c1,0,23,-5,97*,0,99*
C=CCn1c(COc2ccccc2F)nnc1SCC(=O)Nc1cc2oc3ccccc3c2cc1OC,0.8,15,2,42,0.6,21
Cc1cccc2cc(CN(Cc3nnnn3C3CCCCC3)C3CCCC3)c3nnnn3c12,.,86*,97*,.,.,.
COc1ccc(N2CCN(C(=O)c3ccc(NS(=O)(=O)c4ccc(F)cc4)cc3)CC2)cc1,0.8,11,-7,91*,0.1,24
C1CCC(OCCN2CCN(CCOC3CCCCC3)CC2)CC1,1.2,11,2,-26,1.3,-21
Cc1ccc(NC(=O)CSCCc2ccccn2)nc1,0.9,3,1,9,0.9,6
Cc1nn(-c2ccccc2)c2nc(-c3ccncc3)cc(C(=O)NCc3ccco3)c12,0.1,10,1,94*,0.1,91*
CC(=O)N(Cc1ccco1)C1(C(=O)NC2CCCC2)CCCCC1,0.9,0,15,13,0.9,10
CC(C)CN1CN(S(=O)(=O)c2cccs2)c2nc3ccccc3nc21,0.9,3,-7,9,0.9,10
COc1ccc(N2CCN(C(=O)c3ccc(S(=O)(=O)N4CCOCC4)cc3)CC2)cc1,1,7,-7,1,1,0
CCOc1ccccc1C(=O)n1nc2nc(C)cc(C)c2c1N,0.9,-1,-3,14,0.9,9
COc1ccc(S(=O)(=O)Cc2ccc(C(=O)N3CCN(c4cccc(C)c4)C(C)C3)o2)cc1 (centres undefined),0.4,47*,-8,90*,0.1,58*
CN(C)S(=O)(=O)N1CCN(C(=O)c2ccccc2)CC1,0.6,-3,-4,-2,1,44
C=CCc1cccc2cc(C(=O)N3CCN(C(=O)c4ccco4)CC3)c(=O)oc12,1.1,6,0,-125,2.3*,-7
CCN(C1CCCCC1)S(=O)(=O)c1cc(C)ccc1OC,0.1,11,-3,94*,0.1,86*
CCCS(=O)(=O)C(=C(Nc1ccc(OC)cc1)Nc1ccc(OC)cc1)S(=O)(=O)CCC,1.1,1,0,-5,1,-15
CC(=O)Nc1ccc(-n2nnnc2SCC(=O)N2CCN(C(=O)c3ccco3)CC2)cc1,0.9,-6,3,10,0.9,10
COc1ccc(CCN2C(=O)CC(Nc3ccc(N4CCOCC4)cc3)C2=O)cc1OC (centres undefined),0.9,9,-6,14,0.9,14
O=C(CSc1cccc2cccnc12)NCc1ccco1,0.9,7,-6,-47,1.5,6
Cc1ccc(C(C)C)c(OCc2nnc(SCC(=O)Nc3ncc(C)s3)n2C)c1,1,5,-3,-4,1,3
SMILES,CYP2C19 act,PostGolgi ctrl,PostGolgi yeast,CYP2C9 inhib,CYP2C9 activ,CYP2C19 inhib
COc1ccc(-c2cn3c(C)c(C(=O)Nc4cccc(C)n4)sc3n2)cc1,.,8,11,.,.,.
COc1ccccc1NC(=O)N1CCN(c2cccc(C(F)(F)F)c2)CC1,0.2,17,22,-113,2.1*,85*
CCc1cc2c(-c3ccccc3)cc(=O)oc2c(CN2CCOCC2)c1O,0.2,18,-6,92*,0.1,78*
Cc1[nH]c2ccccc2c1Cc1nnc(SCc2ccccc2)o1,0.3,35*,11,27,0.7,69*
O=C(/C=C/c1cccs1)Nc1nc(-c2ccccc2)cs1,0.3,33*,-3,85*,0.2,70*
COc1ccc(OC)c(NC(=O)CN2C(=O)c3ccccc3S2(=O)=O)c1,0.9,2,7,-1,1,9
COCCn1c(=O)[nH]c2cc(C(=O)NCCN3CCN(c4cccc(Cl)c4)CC3)ccc2c1=O,.,-3,-2,.,.,.
CC(C)CNS(=O)(=O)c1ccc(CCC(=O)N2CCN(Cc3ccc4c(c3)OCO4)CC2)cc1,.,7,4,.,.,.
CCN(CC)S(=O)(=O)c1cccc(-c2nnc(SCC(N)=O)n2CCc2ccccc2)c1,.,10,-6,.,.,.
CC(C)Oc1cccc(C(=O)NC(=S)N2CCN(c3ccc(C(F)(F)F)cc3[N+](=O)[O-])CC2)c1,0.7,22,-4,62*,0.4,32
Cn1nc(-c2ccc(Cl)cc2)c2cc(C(=O)NCCN3CCOCC3)sc21,0.5,20,1,70*,0.3,49
Cc1nc(SCC(=O)c2ccc(Cl)cc2)c([N+](=O)[O-])[nH]1,0.5,16,-10,48,0.5,53*
CSc1nc2ncc3c(n2n1)CC1c2ccccc2CCN1C3=O (centres undefined),0.3,32*,3,55*,0.5,72*
COc1ccc(OC)c(NC(=O)C2C3C=CC(C3)C2C(=O)NCc2ccccn2)c1 (centres undefined),0.7,6,1,14,0.9,29
Cc1cc(C)c2c(c1)-c1c(ssc1=S)C(C)(C)N2C(=O)CSc1nncn1C,0.7,-2,10,41,0.6,30
CCOC(OCC)P(=O)(C(C)C)C(C)C,1.1,-6,-2,-18,1.2,-10
CCCC(=O)N=C1SC2CS(=O)(=O)CC2N1c1ccc(CC)cc1 (centres undefined),1,-6,-3,10,0.9,-3
O=C(COC(=O)CCC(=O)c1ccc(Cl)cc1)NCC1CCCO1 (centres undefined),0.4,7,-2,23,0.8,59*
COc1ccccc1-c1nc2n(n1)C(c1cccs1)C(C(=O)Nc1cccnc1)=C(C)N2 (centres undefined),0.9,15,11,30,0.7,11
